Among the test systems are HCT-15 colon; HT29 colon; SNB-75 CNS; SNB-19 CNS; U251 CNS; PC-3 prostate; SK-MEL-5 melanoma; UACC-62 melanoma; LOX IMVI melanoma; SK-MEL-28 melanoma; SK-MEL-2 melanoma; EKVX NSCLC; SN12C renal; UO-31 renal; TK-10 renal; ACHN renal; CAKI-1 renal; A498 renal; CCRF-CEM leukemia; MOLT-4 leukemia.
Test in all cases: NCI-60 one-dose screen, 48 h (100 = growth as untreated, 0 = no growth, -100 = all killed)
Holding throughout (details): 10 µM unless noted

About 83,000 compounds went through this panel and 20% of them were active in at least one assay; those are over-represented in the sample as a whole.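 Interpretation: 100, growth as untreated; towards 0, rising growth inhibition; 0, no net growth; 0 to -100, cell death. Compounds scoring below 10 were considered active.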 Values without a mark were called inactive. Calls of active or inactive are those of the source.

As for `CCOC(=O)C1=C(C)NC(=O)NC1c1c(Cl)n(CCCl)c2ccccc12` (stereo not drawn), the growth in the assay on HCT-15 colon was 99.6%; with HT29 colon, 107%; in the assay on SNB-75 CNS, 85.4%; in the assay with SNB-19 CNS, 100%; in the assay on U251 CNS, 94.4%; with PC-3 prostate, 91.7%. For the same compound, the growth in the assay on SK-MEL-5 melanoma is 102%; in the assay with UACC-62 melanoma, 85.4%; in the assay on LOX IMVI melanoma, 92.6%; in the assay with SK-MEL-28 melanoma, 108%; with SK-MEL-2 melanoma, 106%; in the assay on EKVX NSCLC, 97.8%. Besides, the growth in the assay with SN12C renal is 101%; in the assay on UO-31 renal it was 68.5%; with TK-10 renal it was 34.1%; in the assay with ACHN renal it was 99%; in the assay with CAKI-1 renal it was 86.6%; in the assay with A498 renal, 95.3%. Further, the growth with CCRF-CEM leukemia was -54.5% (active).
Regarding `CC/C(=C(/c1ccc(Cl)cc1)c1ccc(OCCN(C)C)cc1)c1ccc(Cl)cc1`, the growth with HCT-15 colon is 32.2%; with HT29 colon it was 22.4%; in the assay on SNB-75 CNS, 61.9%; in the assay on SNB-19 CNS, 78.4%; in the assay on U251 CNS, 37.8%; in the assay on PC-3 prostate, 71.4%. Also, the growth with SK-MEL-5 melanoma was 86.4%; in the assay on UACC-62 melanoma, 96.3%; with LOX IMVI melanoma, 65.3%; with SK-MEL-28 melanoma, 90.3%; in the assay on SK-MEL-2 melanoma, 80.9%; in the assay with EKVX NSCLC, 73.7%. The growth is 81.3% in the assay on SN12C renal; 64.3% with UO-31 renal; 77.8% with TK-10 renal; 83.9% in the assay on ACHN renal; 60.4% in the assay with CAKI-1 renal; 59% in the assay on A498 renal. Also, the figures for the growth in the assay on CCRF-CEM leukemia and with MOLT-4 leukemia were 62.5% and 58.2%, respectively.
Regarding `COC(=O)[C@]1(C)CCC[C@]2(C)[C@H]3C[C@H]4C(C(C)C)=C[C@]3(CC[C@H]21)[C@@H]1C(=O)CC[C@H](OCCC#N)[C@@H]14`, the growth with HCT-15 colon is 84.9%; with HT29 colon, 69.6%; in the assay on SNB-75 CNS, 87.6%; with SNB-19 CNS, 89.6%; in the assay on U251 CNS, 77.6%; with PC-3 prostate, 34.5%. Also, the growth with SK-MEL-5 melanoma was 79.4%; in the assay on UACC-62 melanoma, 69.3%; in the assay on LOX IMVI melanoma it was 90.3%; with SK-MEL-28 melanoma it was 101%; in the assay with SK-MEL-2 melanoma it was 86.6%; in the assay with EKVX NSCLC, 57.1%. Also, the growth in the assay with SN12C renal is 93.5%; in the assay on UO-31 renal it was 71.1%; in the assay with TK-10 renal it was 94.8%; with ACHN renal it was 87.5%; in the assay on CAKI-1 renal, 68%; with A498 renal it was 105%. In the assay on CCRF-CEM leukemia, the growth was 81.5%.
As to `COc1cc(-c2nc3sccn3c2-c2ccnc(NCCNS(=O)(=O)c3ccccc3)n2)ccc1F`, the growth is 52.1% in the assay on HCT-15 colon; 24.6% in the assay with HT29 colon; 59.4% with SNB-75 CNS; 67.6% in the assay with SNB-19 CNS; 61% with U251 CNS; 30.9% with PC-3 prostate. The growth was 19% in the assay on SK-MEL-5 melanoma; 25.8% in the assay on UACC-62 melanoma; 41.4% in the assay with LOX IMVI melanoma; 63.7% in the assay on SK-MEL-28 melanoma; 54.2% with SK-MEL-2 melanoma; 61.5% in the assay on EKVX NSCLC. For the same compound, the growth is 46.4% in the assay on SN12C renal; 16.1% in the assay on UO-31 renal; 57% in the assay with TK-10 renal; 41.1% with ACHN renal; 26.9% in the assay on CAKI-1 renal; 48.9% with A498 renal. Also, in the assay on CCRF-CEM leukemia, the growth was 30.9%.
For `CCN1C(=S)N(c2ccccc2)C2C1NN=c1s/c(=C3\C(=O)N(C(C)C)c4ccccc43)c(=O)n12` (stereo not drawn), the growth with HCT-15 colon is 93.3%; in the assay on HT29 colon, 69.6%; in the assay with SNB-75 CNS, 61%; in the assay with SNB-19 CNS, 81.9%; with U251 CNS, 64.6%; in the assay with PC-3 prostate it was 79.3%. In addition, the growth is 92.1% in the assay on SK-MEL-5 melanoma; 83.5% in the assay with UACC-62 melanoma; 47.5% in the assay on LOX IMVI melanoma; 102% with SK-MEL-28 melanoma; 107% in the assay on SK-MEL-2 melanoma; 101% in the assay with EKVX NSCLC. For the same compound, the growth with SN12C renal is 55.1%; with UO-31 renal it was 80.5%; in the assay with TK-10 renal it was 86.6%; in the assay with ACHN renal it was 80%; in the assay with CAKI-1 renal, 76.2%; with A498 renal it was 97.5%. In the assay on CCRF-CEM leukemia, the growth is 93.1%.
As to `CCOC(=O)c1cc(C)n(-c2ccc(C(=O)O)cc2)c1C`, the growth with HCT-15 colon was 24.8%; in the assay on HT29 colon, 37.8%; in the assay on SNB-75 CNS, 130%; with SNB-19 CNS it was 94.5%; in the assay with U251 CNS, 96.3%; in the assay on PC-3 prostate, 83.3%. The growth in the assay with SK-MEL-5 melanoma is 92%; in the assay on UACC-62 melanoma, 86.7%; with LOX IMVI melanoma, 80.2%; in the assay on SK-MEL-28 melanoma it was 127%; in the assay on SK-MEL-2 melanoma it was 32%; with EKVX NSCLC, 118%. In addition, the growth in the assay on SN12C renal was 87.9%; in the assay with UO-31 renal it was 86.7%; in the assay with TK-10 renal, 93.5%; in the assay on ACHN renal it was 2.34% (active); in the assay with CAKI-1 renal it was 79.7%; in the assay with A498 renal it was 111%. The growth in the assay with CCRF-CEM leukemia is 92.2%.
In the case of `COc1ccc(NC2=C(I)C(=O)c3ncccc3C2=O)cc1`, the growth is -40.2% (active) in the assay with HCT-15 colon; 11.5% in the assay on HT29 colon; -93.1% (active) in the assay on SNB-75 CNS; 19.3% with SNB-19 CNS; -47.7% (active) in the assay with U251 CNS; 12.3% with PC-3 prostate. The growth is -94.6% (active) with SK-MEL-5 melanoma; -71.2% (active) with UACC-62 melanoma; -58.6% (active) in the assay with LOX IMVI melanoma; 20.5% in the assay with SK-MEL-28 melanoma; 29.1% with SK-MEL-2 melanoma; 64.8% in the assay with EKVX NSCLC. Moreover, the growth was -96.4% (active) with SN12C renal; -92.6% (active) in the assay on UO-31 renal; 51.1% in the assay on TK-10 renal; -12.7% (active) with ACHN renal; 24.1% in the assay on CAKI-1 renal; 65.3% with A498 renal. The growth with CCRF-CEM leukemia is 11%.
For `O=S(=O)(NCCNc1nccc(-c2c(-c3ccc(F)c(O)c3)nc3sccn23)n1)c1ccc(O)cc1`, the growth is 33.1% in the assay on HCT-15 colon; 17% in the assay on HT29 colon; 58.9% in the assay with SNB-75 CNS; 56.3% in the assay on SNB-19 CNS; 56.8% in the assay on U251 CNS; 22.4% in the assay on PC-3 prostate. The growth with SK-MEL-5 melanoma was 5.55% (active); in the assay on UACC-62 melanoma, 17.4%; in the assay on LOX IMVI melanoma it was 32.2%; in the assay on SK-MEL-28 melanoma it was 55.2%; in the assay on SK-MEL-2 melanoma it was 19.8%; with EKVX NSCLC, 56.3%. Besides, the growth with SN12C renal is 38.2%; with UO-31 renal, 6.46% (active); with TK-10 renal, 46.3%; with ACHN renal it was 33.3%; with CAKI-1 renal, 27.2%; in the assay with A498 renal, 43.4%. For the same compound, the growth in the assay with CCRF-CEM leukemia was 22.2%.

For the origin of these results see PubChem BioAssay (NCI).
